ATXN2 expr inh – reduces ATXN2 reporter expression in HEK-293 cells | 360,000 tested, 0.72% active | HEK-293 ATXN2-luciferase reporter, luminescence, 24 h | Potency, µM (top dose mostly 57 µM), for inactives: top-dose activity change, negative = inhibition, actives largely listed as inhibitors | AID 1745845; further: on the % scale 0 is the no-effect control and ±100 the full control effect; nearly all actives have a fitted effect of over 55% in size
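ATXN2-luciferase reporter cells (luciferase flanked by upstream and downstream ATXN2 gene portions) were treated 24 h at 37 °C with compounds at up to 57 uM. SteadyGlo luminescence gave expression; GF-AFC fluorescence gave viability.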
TGFb SMAD3 inh – blocks TGF-b signaling; HepG2 CAGA-GFP TGF-b/SMAD3 reporter, GFP fluorescence, 18 h; TGF-beta stimulated, 500 pg/mL final; Potency, µM (highest dose often 46.1 µM), without a hit: at the top dose activity, negative = inhibition, most hits filed as inhibitors; 410,000 tested, 1.2% active; further: on the % scale 0 is the no-effect control and ±100 the full control effect; nearly all actives have a fitted effect of over 65% in size
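TGF-beta reporter screen: HEPG2 CAGA-GFP, 1% FBS, 500 pg/mL TGF-beta final, 18 h; per-cell GFP summed per well; curves fitted and categorized by class.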
ATXN viability – reduces viability in counter-screen for ATXN expression inhibitors; AID 651635; 400,000 tested, 0.49% active; Potency, µM (doses to about 56.7 µM), actives largely listed as cytotoxic; S2 cells (HEK-293 line with an ATXN2-luciferase reporter) viability, CellTiter-Fluor protease fluorescence, 24 h; further: nearly all actives have a fitted effect of over 40% in size
HepG2 viability – HepG2 cytotoxicity, counter-screen for TGF-b inhibitors; Potency, µM (highest dose often 46.1 µM), inactives show top-dose activity change, negative = cytotoxicity, most hits filed as cytotoxic; AID 588856; 410,000 tested, 0.76% active; HepG2 CAGA-GFP viability, ATP luminescence, 18 h
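CellTiter-Glo luminescence gave cytotoxicity after 18 hours at 37 degrees C. The cells were HepG2 CAGA-GFP in 1% FBS DMEM, stimulated with 500 pg/mL TGF-beta after compound addition. %Activity was normalised to no-cell wells (complete cell-killing) and DMSO (no toxicity), and curves were fitted and classified.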
Numbers without * were called inactive; i = inactive; ? = inconclusive; · = no result shown; ! = not confirmed by another sample; [ ] = dose if it differs, or a comment. This is a sample that favours compounds with a hit; in the whole collection about 2.3% have one here. The call rests on the fitted dose curve; in most records, active means well fitted curve in the direction sought with a large enough effect; inconclusive means small, poorly fitted or top-dose-only effect, or another doubt; inactive means no such curve, though single readings can be large; an effect the other way counts as inactive or inconclusive. Potency means the concentration at half of the fitted maximal effect.

SMILES	ATXN2 expr inh	TGFb SMAD3 inh	ATXN viability	HepG2 viability
Cc1cc2ncn(/N=C/c3ccc([N+](=O)[O-])o3)c2cc1C	?	2.5µM*	i	13µM*
COc1ccc(C(C)(O)c2nc(-c3cccc(F)c3)cs2)cc1 (stereo not drawn)	-11%	-20%	i	-38%
Cc1c(C(=O)NN2CCCCC2)nn(-c2ccc(Cl)cc2Cl)c1-c1ccc(Cl)cc1	?	·	i	·
O=C(Nc1ccc(Cl)cc1)Nc1nc(-c2ccccc2)cs1	-17%	?	?	-7%
Nc1nc(N)c(-c2cccc(C(F)(F)F)c2)c(Cc2cccc(C(F)(F)F)c2)n1	?	?	i	8.9µM*
Cc1ccc2[nH]c3c(NCCN4CCOCC4)ncnc3c2c1	-23%	-3%	i	2%
C(=C\c1c[nH]c2ccccc12)/c1ccc2ccccc2n1	·	12%	·	-45%
C[C@H](CO)N1C[C@H](C)[C@@H](CN(C)Cc2ccc3c(c2)OCO3)Oc2c(NC(=O)C3CCCCC3)cccc2C1=O	-22%	?	?	-2%
O=C(O)c1ccc(NC2=C(Cl)C(=O)c3ccccc3C2=O)cc1	4.5µM*	?	10µM*	-23%
Cc1ccccc1Cn1c(=N)n(CC(=O)c2ccco2)c2ccccc21	-23%	10µM*	i	-24%
COc1ccc(-c2nnc(SCC(=O)Nc3cc(OC)ccc3OC)nc2-c2ccc(OC)cc2)cc1	·	10µM*	·	-13%
Cc1cccc(C)c1-c1ccc(CN2C(CC(C)C)C(=O)N(Cc3cn(CCO)nn3)CCS2(=O)=O)cc1 (stereo not drawn)	28µM*	?	32µM*	-84%
CO[C@@]12[C@@H]3N[C@@H]3CN1C1=C(C(=O)C(N)=C(C)C1=O)[C@@H]2COC(N)=O	1.3µM*	?	?	-27%
FC(F)(F)c1cccc(Nc2c3c(nc4ccc(Cl)cc24)CCC3)c1	·	18µM*	·	-75%
COc1ccccc1NC(=S)N1CC(C)(C)C1=O	5%	2%	i	5µM*
C=CCN(C(=O)CSc1nc2c(sc3ccccc32)c(=O)n1CCN(CC)CC)c1ccccc1	?	18µM*	?	-21%
Cc1c(Cl)cccc1NC(=O)CC(c1cccs1)N1Cc2ccccc2C1=O (stereo not drawn)	-30%	?	i	-17%
CC(C)c1ccc(NC(=O)Nc2nc(C(N)C3CCCCC3)cs2)cc1 (stereo not drawn)	?	22µM*	?	10µM*
Cc1ccc(Cl)cc1-c1cc(C(=O)NCc2cc(C(F)(F)F)cc(C(F)(F)F)c2)[nH]n1	?	11µM*	?	-50%
CCOc1ccc(NC(=O)c2nc(S(=O)(=O)Cc3ccc(F)cc3)ncc2Cl)cc1	·	11µM*	·	-96%
CC[n+]1c(/C=C/C=C/N(C(C)=O)c2ccccc2)sc2cc(OC)ccc21	20µM*	168%	32µM*	-37%
O=S(=O)(c1ccc(F)cc1)N1CCN(c2nc(-c3cccc(Br)c3)nc3ccccc23)CC1	·	0%	·	-35%
O=C(c1cccs1)N1CCc2c([nH]c3ccccc23)C1c1ccccn1 (stereo not drawn)	-12%	-4%	i	-22%
CN(C)c1ccc(-n2cccc2/C=C/[N+](=O)[O-])cc1	?	11%	30µM*	-3%
Oc1ccc(C[C@@H](CN2CCCC2CN2C(=S)NC[C@@H]2Cc2ccccc2)N2C[C@H](Cc3ccccc3)N(CC3CCCCC3)C2=S)cc1 (stereo partly drawn)	1%	·	i	·
SMILES	ATXN2 expr inh	TGFb SMAD3 inh	ATXN viability	HepG2 viability
COC(=O)CC1SCCNC1=O (stereo not drawn)	-3%	1%	i	-2%
O=C(c1cc([N+](=O)[O-])ccc1Cl)N1CCN(Cc2ccccc2)CC1	-17%	-5%	i	14µM*
Cc1c(CCOC(=O)CC23CC4CC(CC(C4)C2)C3)sc[n+]1CC(=O)c1ccccc1	-58%	?	·	-109%
Cc1ccccc1OCC(=O)NC(=S)Nc1ccc2c3c(cccc13)CC2	-34%	0%	i	13µM*
COc1ccc(-c2onc(C)c2-c2cscn2)c(O)c1	-30%	0%	i	-11%
Cc1ccc(-n2[nH]c(C)c(/C=N/c3ccccn3)c2=O)cc1	8%	-15%	i	10µM*
C=C1C(=O)[C@]23C[C@H]1CCC2[C@@]1(C)C(C[C@@H]3O)[C@](C)(C(=O)OC)CC[C@@H]1OC(C)=O (stereo partly drawn)	2.5µM*	1µM*	2.8µM*	5.6µM*
CCCN1CCN(CCCNC(=O)c2cc3c(Cl)nc4ccccc4c3s2)CC1	?	?	?	13µM*
Cc1cnc(C)c(-c2cccc3c2OC(CNC(=O)c2cc(C)on2)C3)n1 (stereo not drawn)	·	·	i	·
C[C@@H]1CC[C@]2(C(=O)O)CC[C@]3(C)C(=CCC4[C@]56CC[C@@](O)(OC5)C(C)(C)C6CC[C@]43C)C2[C@H]1C (stereo partly drawn)	?	?	25µM*	-34%
Cc1cccc(N=N/C(=C\O)C(=O)c2ccc(Br)cc2)c1	-33%	10µM*	·	-70%
Cc1ccc(NC(=O)CSc2nc(C)c(Cc3ccccc3)c(=O)[nH]2)cc1C	-17%	8.9µM*	i	-21%
CCOC(=O)C1CCCN(C(=O)c2cc3c(Cl)nc4ccccc4c3s2)C1 (stereo not drawn)	14µM*	-24%	?	-39%
C=Nc1ccc(/C=C/c2ccnc3ccccc23)cc1	·	-10%	·	-68%
O=C(Nc1ccccc1)Nc1cc(OCC(F)(F)F)cc(OCC(F)(F)F)c1	-10%[11.3 µM]	?	i	11µM*
C[C@@H]1CN(Cc2ccc3c(c2)CN(Cc2cn[nH]c2-c2ccccc2)CCO3)C[C@H](C)O1	·	·	i	·
Cc1oc(-c2ccccc2)nc1CCC(=O)c1ccc(CC2SC(=O)NC2=O)cc1 (stereo not drawn)	3%	·	i	·
COc1ccc2ccccc2c1CN1CCc2nnc(CNC(=O)c3cccc(F)c3)n2CC1	·	·	i	·
CCOc1ccc(C(=O)Nc2ccc(C(=O)OCc3cc(=O)n4c(C)csc4n3)cc2)cc1	·	22µM*	·	-16%
O=C(O)c1cccc(NC2=C(Cl)C(=O)c3ccccc3C2=O)c1	?	?	25µM*	-86%
CC[N+](CC)(CC)CCOC(=O)C(C1CCCC1)C1CCCC1	-6%	·	i	·
COc1ccc(-c2cc3nc4n(c(=O)c3s2)CCC4)cc1	5µM*	15%	i	-38%
O=C1c2cccc3cccc(c23)C(=O)N1CC1CCN(CC(O)COc2ccc3ccccc3c2)CC1 (stereo not drawn)	?	?	i	16µM*
Cc1cc(C)cc(N(CC(=O)NC2CCCCC2)C(=O)CCCC(=O)Nc2ccccn2)c1	-10%	-16%	i	11µM*
Fc1ccc(-c2n[nH]c(=S)n2Cc2ccccc2)cc1	-14%	0%	i	-10%
CCOC(=O)c1c(SCCN2CCCCC2)n(-c2ccccc2)c(=S)n(-c2ccccc2)c1=O	20µM*	0%	?	0%
COc1cccc(/C=C2\SC(=S)N(CCCC(=O)Nc3ccc(C(=O)O)cc3)C2=O)c1	3%	-1%	i	-18%
CC(=O)c1ccc(C2CC34CN(Cc5cccc(Cl)c5)S(=O)(=O)C3CC2O4)cc1 (stereo not drawn)	·	0%	·	2%

Assay outcomes (PubChem BioAssay)
